Active and inactive are the calls of the source.
Legend:
[1] = binders of probe aFSTL3 on microarray, primary screen, stem cell growth factor project, biochemical, small-molecule microarray, fluorescence 635/667 (AID 1064); details: higher = more signal;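 note: measures binding of the biotinylated anti-FSTL3 antibody to printed compounds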
[2] = binders from COS7 lysate, DM2A8 probe, primary screen, torsin A project, cell lysate, small-molecule microarray, fluorescence 635/667 (AID 1065); details: higher = more signal, COS7 lysate expressing mutant human TOR1A
[3] = binders of probe aFGF2 on microarray, primary screen, stem cell growth factor project, biochemical, small-molecule microarray, fluorescence 635/667 (AID 1067); details: higher = more signal;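 note: measures binding of biotinylated aFGF2 protein to printed compounds on slides; z-score merges feature fluorescence and signal-to-noise across triplicate slides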
[4] = binders of probe aFGF10 on microarray, primary screen, stem cell growth factor project, biochemical, small-molecule microarray, fluorescence 635/667 (AID 1071); details: higher = more signal;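 note: score merges 667 nm spot intensity and signal to noise from triplicate slides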
[5] = target: Neurogenic locus notch homolog protein 2 (Homo sapiens) (UniProt Q04721); assay: Notch2 binders on small-molecule microarrays, primary screen, biochemical, small-molecule microarray, 635 nm fluorescence, stem cell growth factors (AID 1073); details: Notch2 binding, higher = more signal
Sequence of Neurogenic locus notch homolog protein 2 (Homo sapiens) (Q04721 whole entry, looked up, canonical isoform): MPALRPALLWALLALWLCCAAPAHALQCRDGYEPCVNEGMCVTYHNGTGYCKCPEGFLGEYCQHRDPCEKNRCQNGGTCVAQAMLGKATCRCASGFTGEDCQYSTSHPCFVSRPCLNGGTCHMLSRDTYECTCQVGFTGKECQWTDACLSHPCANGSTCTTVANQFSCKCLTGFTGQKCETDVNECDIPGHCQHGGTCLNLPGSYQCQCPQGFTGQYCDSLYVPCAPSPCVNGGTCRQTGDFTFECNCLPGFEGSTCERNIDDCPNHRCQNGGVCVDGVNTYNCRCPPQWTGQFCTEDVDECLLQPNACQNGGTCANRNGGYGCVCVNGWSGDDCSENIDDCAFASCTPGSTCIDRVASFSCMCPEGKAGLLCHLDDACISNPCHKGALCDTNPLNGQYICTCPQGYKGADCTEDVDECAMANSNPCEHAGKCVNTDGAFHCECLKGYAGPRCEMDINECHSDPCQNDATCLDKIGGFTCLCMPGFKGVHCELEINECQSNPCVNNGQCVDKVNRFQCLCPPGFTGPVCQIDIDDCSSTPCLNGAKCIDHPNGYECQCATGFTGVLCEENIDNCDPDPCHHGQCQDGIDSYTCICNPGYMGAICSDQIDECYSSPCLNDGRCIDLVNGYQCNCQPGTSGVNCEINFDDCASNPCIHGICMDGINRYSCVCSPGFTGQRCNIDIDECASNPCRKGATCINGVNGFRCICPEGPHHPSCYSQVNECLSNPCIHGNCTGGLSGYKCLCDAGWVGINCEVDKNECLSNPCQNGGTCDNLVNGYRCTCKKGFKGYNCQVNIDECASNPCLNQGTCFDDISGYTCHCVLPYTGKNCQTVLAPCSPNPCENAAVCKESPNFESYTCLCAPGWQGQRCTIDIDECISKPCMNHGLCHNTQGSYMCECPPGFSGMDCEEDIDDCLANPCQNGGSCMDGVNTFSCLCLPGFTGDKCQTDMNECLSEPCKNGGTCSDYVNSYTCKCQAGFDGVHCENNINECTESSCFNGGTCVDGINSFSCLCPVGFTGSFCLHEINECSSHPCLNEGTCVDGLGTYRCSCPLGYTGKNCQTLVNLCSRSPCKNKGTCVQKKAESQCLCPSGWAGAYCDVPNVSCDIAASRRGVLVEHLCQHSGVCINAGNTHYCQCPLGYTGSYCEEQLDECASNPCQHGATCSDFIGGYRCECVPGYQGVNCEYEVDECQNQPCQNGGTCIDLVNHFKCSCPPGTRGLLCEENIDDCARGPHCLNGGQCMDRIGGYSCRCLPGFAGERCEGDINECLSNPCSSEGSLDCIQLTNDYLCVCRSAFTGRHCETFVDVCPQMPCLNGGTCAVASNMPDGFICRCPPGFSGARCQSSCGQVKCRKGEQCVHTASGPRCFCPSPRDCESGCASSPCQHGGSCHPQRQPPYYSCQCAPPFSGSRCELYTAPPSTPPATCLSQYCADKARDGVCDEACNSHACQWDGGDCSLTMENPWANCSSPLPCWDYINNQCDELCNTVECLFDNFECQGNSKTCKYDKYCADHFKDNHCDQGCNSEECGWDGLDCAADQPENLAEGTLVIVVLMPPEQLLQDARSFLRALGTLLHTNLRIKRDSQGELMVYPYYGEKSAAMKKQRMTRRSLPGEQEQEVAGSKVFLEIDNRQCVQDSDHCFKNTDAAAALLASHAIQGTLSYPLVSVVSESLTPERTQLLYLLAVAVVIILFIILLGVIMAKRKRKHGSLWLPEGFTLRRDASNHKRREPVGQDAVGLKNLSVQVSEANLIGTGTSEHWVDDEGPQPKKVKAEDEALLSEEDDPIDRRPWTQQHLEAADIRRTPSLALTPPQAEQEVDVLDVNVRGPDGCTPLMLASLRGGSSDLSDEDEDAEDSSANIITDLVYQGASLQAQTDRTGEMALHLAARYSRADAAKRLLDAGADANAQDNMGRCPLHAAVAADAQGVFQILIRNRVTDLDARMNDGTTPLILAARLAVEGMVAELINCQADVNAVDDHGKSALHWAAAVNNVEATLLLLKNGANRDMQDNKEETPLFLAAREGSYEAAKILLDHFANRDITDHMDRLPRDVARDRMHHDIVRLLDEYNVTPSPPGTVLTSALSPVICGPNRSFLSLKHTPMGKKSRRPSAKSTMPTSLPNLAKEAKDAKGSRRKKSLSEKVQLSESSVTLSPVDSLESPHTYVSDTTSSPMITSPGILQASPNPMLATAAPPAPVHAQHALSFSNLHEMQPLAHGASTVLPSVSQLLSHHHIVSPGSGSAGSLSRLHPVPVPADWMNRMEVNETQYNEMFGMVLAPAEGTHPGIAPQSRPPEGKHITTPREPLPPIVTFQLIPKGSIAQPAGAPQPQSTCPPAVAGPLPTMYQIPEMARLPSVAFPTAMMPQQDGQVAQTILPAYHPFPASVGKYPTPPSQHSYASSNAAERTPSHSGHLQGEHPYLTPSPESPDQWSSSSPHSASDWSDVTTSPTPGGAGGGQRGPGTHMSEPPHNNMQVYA

[6] = target: Pro-neuregulin-1, membrane-bound isoform (Homo sapiens) (UniProt Q02297); assay: NRG1 binders on small-molecule microarrays, primary screen, psychiatric disease protein project, biochemical, small-molecule microarray, fluorescence 635/667 (AID 1075); details: NRG1 binding, 635 nm fluorescence, higher = more signal;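 note: score combines 667 nm spot fluorescence with signal to noise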
Sequence of Pro-neuregulin-1, membrane-bound isoform (Homo sapiens) (Q02297 whole entry, looked up, the tested form may be a part, canonical isoform): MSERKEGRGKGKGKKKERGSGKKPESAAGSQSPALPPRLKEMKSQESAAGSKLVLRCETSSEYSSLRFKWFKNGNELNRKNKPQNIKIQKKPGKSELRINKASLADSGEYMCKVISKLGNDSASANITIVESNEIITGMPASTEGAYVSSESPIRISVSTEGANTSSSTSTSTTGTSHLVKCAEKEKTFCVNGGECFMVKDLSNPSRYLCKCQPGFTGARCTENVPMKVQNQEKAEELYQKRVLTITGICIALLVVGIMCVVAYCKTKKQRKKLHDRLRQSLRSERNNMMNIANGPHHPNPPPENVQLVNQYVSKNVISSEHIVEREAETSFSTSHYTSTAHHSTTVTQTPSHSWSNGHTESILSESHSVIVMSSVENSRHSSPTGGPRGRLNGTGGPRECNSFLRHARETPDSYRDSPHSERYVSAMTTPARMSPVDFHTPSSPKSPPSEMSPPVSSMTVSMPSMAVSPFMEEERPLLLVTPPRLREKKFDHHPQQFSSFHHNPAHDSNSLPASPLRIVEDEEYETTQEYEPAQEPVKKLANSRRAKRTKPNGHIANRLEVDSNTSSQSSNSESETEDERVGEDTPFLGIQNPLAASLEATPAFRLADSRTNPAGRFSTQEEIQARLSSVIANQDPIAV

[7] = test system: Neuregulin-1 EGF-like domain; assay: binders of neuregulin-1 EGF-like domain, primary screen, biochemical, small-molecule microarray, 635 nm fluorescence (AID 1081); details: small-molecule microarray binding, higher = more signal;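 note: binding of the protein to compounds printed on small-molecule microarray slides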
[8] = FRG1 promoter luciferase signal modulators, primary screen, FRG1 inhibition for FSHD, cell-based, C2C12 myotubes, firefly/Renilla luciferase, luminescence (AID 1084); details: higher = more signal, called active from +8 up or from −8 down
[9] = binders of probe aFST on microarray, primary screen, stem cell growth factor project, biochemical, small-molecule microarray, fluorescence 635/667 (AID 1086); details: higher = more signal;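 note: score merges 667 nm fluorescence with signal-to-noise of each printed compound spot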
[10] = binders of probe aHhip on microarray, primary screen, stem cell growth factor project, biochemical, small-molecule microarray, fluorescence 635/667 (AID 1087); details: higher = more signal;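 note: score merges spot fluorescence at 667nm with spot signal to noise ratio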
[11] = test system: PRMT1 (protein arginine N-methyltransferase 1); assay: PRMT1 binders on small-molecule microarrays, primary screen, biochemical, small-molecule microarray, 635 nm fluorescence (AID 1088); details: small-molecule microarray binding, higher = more signal;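 note: binding of Prmt1 protein to compounds spotted on small-molecule microarray slides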
[12] = yeast growth modulation, basal conditions, primary screen, YJM789 clinical isolate, OD600, 24 h (AID 1089);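 note: growth of clinical yeast isolate S. cerevisiae YJM 789 seeded 1000 cells per well; test concentration not given here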; details: S. cerevisiae YJM789 growth, higher = more signal, called active from +8 up or from −8 down
[13] = fission yeast growth modulation, primary screen, strain 972, OD600, 24 h, no modulator (AID 1090);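 note: basal condition with compound alone and no growth modifier present; test concentration not given here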; details: S. pombe 972 growth, higher = more signal, called active from +8 up or from −8 down
[14] = S. cerevisiae growth modulation with rapamycin, primary screen, strain BY4716, OD600, 96 h (AID 1091); details: higher = more signal, called active from +8 up or from −8 down; note: test concentration not given here
[15] = target: Torsin-1A-interacting protein 2 (Homo sapiens) (UniProt Q8NFQ8); assay: LULL1 binders on small-molecule microarray, primary screen, cell lysate, human LULL1 lysate, 635/667 nm fluorescence (AID 1092); details: hLULL1 lysate binding, 635 nm fluorescence, higher = more signal;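 note: probe is lysate of COS7 cells overexpressing human LULL1; score merges per-feature 667 nm fluorescence with signal-to-noise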
Sequence of Torsin-1A-interacting protein 2 (Homo sapiens) (Q8NFQ8 whole entry, looked up): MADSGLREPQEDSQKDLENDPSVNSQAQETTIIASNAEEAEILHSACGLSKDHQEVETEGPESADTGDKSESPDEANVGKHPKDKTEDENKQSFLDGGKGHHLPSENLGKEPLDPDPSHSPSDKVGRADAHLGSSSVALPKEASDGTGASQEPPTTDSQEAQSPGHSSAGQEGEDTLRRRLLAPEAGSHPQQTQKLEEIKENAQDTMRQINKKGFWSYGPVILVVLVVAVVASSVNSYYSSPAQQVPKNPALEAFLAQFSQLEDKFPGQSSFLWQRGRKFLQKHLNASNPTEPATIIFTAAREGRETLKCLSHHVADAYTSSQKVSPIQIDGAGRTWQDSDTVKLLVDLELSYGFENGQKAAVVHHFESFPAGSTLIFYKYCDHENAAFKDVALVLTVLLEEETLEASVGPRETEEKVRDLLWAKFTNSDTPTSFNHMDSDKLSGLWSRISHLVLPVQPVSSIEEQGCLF

[16] = E. coli growth modulation, two-sided OD650, primary screen, E. coli filamentation project, strain DRC41, 24 h (AID 1093); details: OD650, 24 h, higher = more signal, called active from +8 up or from −8 down;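 note: MC1000 strain lacking acrAB efflux and sulA so SOS filamentation is blocked; test concentration not given here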
[17] = small-molecule microarray binders of probe aLefty2, primary screen, biochemical, biotinylated probe, 635/667 nm fluorescence (AID 1094); details: higher = more signal;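 note: score merges spot fluorescence near 667 nm with spot signal-to-noise ratio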
[18] = test system: Noggin (protein binding on small-molecule microarray); assay: Noggin binders on small-molecule microarray, primary screen, biochemical, 635/667 nm fluorescence (AID 1095); details: 635 nm fluorescence, higher = more signal;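 note: score merges 667 nm feature fluorescence with signal to noise over triplicate slides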
[19] = target: Neurogenic locus notch homolog protein 3 (Homo sapiens) (UniProt Q9UM47); assay: NOTCH3 binders on small-molecule microarray, primary screen, biochemical, 635/667 nm fluorescence (AID 1096); details: NOTCH3 binding, 635 nm fluorescence, higher = more signal
[20] = small-molecule microarray binders of probe aEGFR, primary screen, biochemical, biotinylated probe, 635/667 nm fluorescence (AID 1097); details: higher = more signal;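 note: probe is a biotinylated anti-EGFR antibody binding compounds printed on slides; score combines fluorescence near 667 nm and signal to noise of each spot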

Structure (SMILES)	composite z-score [1]	composite z-score [2]	composite z-score [3]	composite z-score [4]	composite z-score [5]	composite z-score [6]	composite z-score [7]	z-score [8]	composite z-score [9]	composite z-score [10]	composite z-score [11]	z-score [12]	z-score [13]	z-score [14]	composite z-score [15]	z-score [16]	composite z-score [17]	composite z-score [18]	composite z-score [19]	composite z-score [20]
COc1ccc([Si](C)(C)[C@@H]2[C@@H](CCO)O[C@]3(C(=O)N(Cc4ccccc4)c4ccccc43)[C@H]2C)cc1	-0.377	0.274	-0.0692	0.351	0.216	-0.01	0.501	0.377 (inactive)	-0.0439	-0.0994	1.06	0.566 (inactive)	0.124 (inactive)	1.24 (inactive)	0.955	1.73 (inactive)	-0.228	0.0139	0.167	-0.143
COc1cc(CO)cc(I)c1O[C@H]1C=C(C(=O)NCCO)C[C@@H](N(CC2CCCCC2)C(=O)c2cc3ccccc3oc2=O)[C@@H]1O	-0.336	-0.0516	-0.0513	0.233	0.363	0.0577	0.377	-1.48 (inactive)	-0.52	0.0722	-0.449	0.411 (inactive)	-0.858 (inactive)	-0.393 (inactive)	0.0986	2.1 (inactive)	-0.186	0.606	-0.0481	-0.0656
COCCOC(=O)N1C(=O)[C@@]2(c3cc(C#CCC(C(=O)OC)C(=O)OC)ccc31)[C@H](c1ccccc1OCCO)N1[C@H](c3ccccc3)[C@H](c3ccccc3)OC(=O)[C@H]1[C@@H]2C(=O)N1CCCCCCC1	3.6	0.618	0.486	0.388	0.966	0.889	1.33	-0.0751 (inactive)	2.9	2.32	1.51	1.22 (inactive)	0.639 (inactive)	3.35 (inactive)	3.29	-0.366 (inactive)	1.53	1.63	1.11	0.83
COCCOC(=O)N1C(=O)[C@@]2(c3cc(C#CC4=CCCCC4)ccc31)[C@H](c1ccc(O)cc1)N1[C@H](c3ccccc3)[C@H](c3ccccc3)OC(=O)[C@H]1[C@@H]2C(=O)N1CCCCCCC1	2.57	-0.264	-0.06	0.0509	0.521	0.292	0.359	0.0812 (inactive)	0.547	0.294	1.57	0.2 (inactive)	-1.06 (inactive)	0.776 (inactive)	2.11	2.01 (inactive)	0.367	1.42	1.13	0.0143
Cc1ccc(N2C(=O)c3ccccc3[C@](C)(C(=O)O)[C@@H]2c2ccc(CO)cc2)nc1	1.5	-0.461	-0.224	-1.1	-1.52	1.91	-0.402	0.744 (inactive)	-0.663	-0.181	-1.11	0.508 (inactive)	-0.633 (inactive)	0.653 (inactive)	-1.18	1.62 (inactive)	-0.15	-2.06	-1.17	-0.427
Cc1ccc(S[C@]2(C(=O)NCCN3CCOCC3)CC(=O)N(C3Cc4ccccc4C3)[C@@H]2c2ccc(CO)cc2I)cc1	1.1	0.677	-0.19	-0.761	-1.11	1.69	0.544	-0.974 (inactive)	0.336	-0.0994	1.01	-2.08 (inactive)	-5.05 (inactive)	0.401 (inactive)	1.96	1.75 (inactive)	0.366	-1.62	-0.484	-0.204
[N-]=[N+]=Nc1ccccc1C[C@@]1(C(=O)N2CCOCC2)N=C(c2ccc(OCCCO)cc2)O[C@@H]1c1ccccc1N=[N+]=[N-]	1.14	0.782	0.195	0.707	1.45	0.889	1.12	-1.36 (inactive)	1.18	0.0511	1.56	-0.822 (inactive)	-2.95 (inactive)	1.56 (inactive)	2.32	2.13 (inactive)	0.369	0.8	1.09	0.0477
C=CC[C@@]1(C(=O)NCC(O)CO)N=C(c2ccc(OCCCO)cc2)O[C@@H]1c1ccccc1CN=[N+]=[N-] (stereo not given in full)	0.325	0.674	-0.11	-0.355	0.13	1.79	1.23	-2.68 (inactive)	0.966	-0.236	1.18	-0.785 (inactive)	-1.42 (inactive)	-1.04 (inactive)	3.84	1.52 (inactive)	-0.147	-0.265	-0.216	-0.152
C/C(=N\O)C(=O)NCCCCCNC(=O)OCc1ccccc1	-0.286	0.135	-0.0711	0.418	0.475	0.0391	0.619	0.725 (inactive)	0.271	-0.226	-0.214	-0.286 (inactive)	-0.966 (inactive)	-1.27 (inactive)	0.63	2.03 (inactive)	-0.0741	0.65	0.996	0.0221
